# Data from article PMC7862700, “An all-to-all approach to the identification of sequence-specific readers for epigenetic DNA modifications on cytosine”.
# Key:
# Assay in all cases: DAPPL (digital affinity profiling via proximity ligation, sequencing); 10 mM Tris-HCl pH 7.5, 50 mM NaCl, 1 mM DTT, 4% glycerol, room temperature, 30 min; GST-TFs on glutathione beads, 16-mer random dsDNA library, 0.1% formaldehyde crosslink after washing; high values mean tight binding
# FLI1 = target: T1, FLI1 (Homo sapiens, UniProt Q01543 1-452); conditions: protein: recombinant; tags: N-terminal GST; dsDNA, one strand shown
# T1 sequence: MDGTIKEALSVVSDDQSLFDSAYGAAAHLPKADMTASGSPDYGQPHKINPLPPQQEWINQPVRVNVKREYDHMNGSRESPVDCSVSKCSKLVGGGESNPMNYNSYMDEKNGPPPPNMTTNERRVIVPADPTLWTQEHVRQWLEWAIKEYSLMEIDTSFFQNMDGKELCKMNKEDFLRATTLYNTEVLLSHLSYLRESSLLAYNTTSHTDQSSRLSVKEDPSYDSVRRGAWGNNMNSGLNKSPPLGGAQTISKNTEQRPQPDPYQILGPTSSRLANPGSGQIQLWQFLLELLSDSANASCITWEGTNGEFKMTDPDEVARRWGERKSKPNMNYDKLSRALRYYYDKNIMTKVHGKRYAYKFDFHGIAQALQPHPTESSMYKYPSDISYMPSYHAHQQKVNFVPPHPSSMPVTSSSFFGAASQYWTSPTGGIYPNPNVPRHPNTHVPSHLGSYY
# Procedure, shortened: (§1)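 Human transcription factors fused to GST were expressed in yeast, captured on glutathione beads, given DNA barcodes and pooled with a GST-only negative control. Pools were incubated with 200 nmole of a 16-mer random double-stranded DNA library in Tris/NaCl/DTT/glycerol buffer at room temperature for 30 min. They were then washed, crosslinked with 0.1% formaldehyde, proximity-ligated (BsaI/T4 ligase, 1 h, 37 °C), PCR-amplified and sequenced on an Illumina NextSeq500. Binding signal is each 6-mer's read frequency for a factor divided by its frequency for the GST control.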
# ELK1 = target: T2, ELK1 (Homo sapiens, UniProt P19419 1-428); conditions: protein: recombinant; tags: N-terminal GST; dsDNA, one strand shown
# T2 sequence: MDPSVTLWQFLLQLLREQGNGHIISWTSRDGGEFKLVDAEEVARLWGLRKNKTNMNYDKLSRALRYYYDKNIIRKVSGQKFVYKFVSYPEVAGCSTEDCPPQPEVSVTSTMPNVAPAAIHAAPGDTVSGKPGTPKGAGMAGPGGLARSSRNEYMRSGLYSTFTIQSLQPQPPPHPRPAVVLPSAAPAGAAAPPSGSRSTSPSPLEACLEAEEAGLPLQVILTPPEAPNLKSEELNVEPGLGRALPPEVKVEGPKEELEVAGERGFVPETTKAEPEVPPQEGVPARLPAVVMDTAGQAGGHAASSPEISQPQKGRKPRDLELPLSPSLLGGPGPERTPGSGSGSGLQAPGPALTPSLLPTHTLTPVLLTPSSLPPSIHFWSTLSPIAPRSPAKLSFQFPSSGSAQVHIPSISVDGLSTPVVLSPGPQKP
# Procedure, shortened: as §1
# GABPA = target: T3, GABPA (Homo sapiens, UniProt Q06546 1-454); conditions: protein: recombinant; tags: N-terminal GST; dsDNA, one strand shown
# T3 sequence: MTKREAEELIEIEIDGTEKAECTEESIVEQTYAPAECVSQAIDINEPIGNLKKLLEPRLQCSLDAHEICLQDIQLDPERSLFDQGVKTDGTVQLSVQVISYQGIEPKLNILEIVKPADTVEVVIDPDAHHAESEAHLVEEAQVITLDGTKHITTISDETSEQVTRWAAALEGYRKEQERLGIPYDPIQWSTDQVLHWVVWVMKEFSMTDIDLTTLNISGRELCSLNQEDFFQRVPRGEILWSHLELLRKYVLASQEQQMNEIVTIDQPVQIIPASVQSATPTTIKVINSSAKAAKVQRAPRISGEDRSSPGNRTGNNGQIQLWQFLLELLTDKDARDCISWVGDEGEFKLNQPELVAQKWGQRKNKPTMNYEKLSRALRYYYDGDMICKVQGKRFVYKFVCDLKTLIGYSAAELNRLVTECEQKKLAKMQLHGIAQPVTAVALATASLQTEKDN
# Procedure, shortened: as §1
# ERG = target: T4, ERG (Homo sapiens, UniProt P11308 1-479); conditions: protein: recombinant; tags: N-terminal GST; dsDNA, one strand shown
# T4 sequence: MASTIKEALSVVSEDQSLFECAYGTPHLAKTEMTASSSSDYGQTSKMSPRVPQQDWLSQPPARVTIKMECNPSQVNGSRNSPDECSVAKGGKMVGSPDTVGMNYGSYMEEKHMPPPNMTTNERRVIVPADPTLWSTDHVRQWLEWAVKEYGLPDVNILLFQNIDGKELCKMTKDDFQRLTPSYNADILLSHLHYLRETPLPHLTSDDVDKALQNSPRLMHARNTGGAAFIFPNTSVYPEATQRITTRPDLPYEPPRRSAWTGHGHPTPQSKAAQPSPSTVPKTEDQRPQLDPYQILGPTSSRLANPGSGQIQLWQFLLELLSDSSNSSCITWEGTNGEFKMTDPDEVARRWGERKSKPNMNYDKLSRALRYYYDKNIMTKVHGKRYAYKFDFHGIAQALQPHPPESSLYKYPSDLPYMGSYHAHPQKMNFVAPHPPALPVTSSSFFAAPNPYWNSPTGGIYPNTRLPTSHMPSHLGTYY
# Procedure, shortened: as §1
# ELF1 = ELF1 (Homo sapiens, UniProt P32519 1-619); conditions: protein: recombinant; tags: N-terminal GST; dsDNA, one strand shown
# Procedure, shortened: as §1
# EHF = target: T5, EHF (Homo sapiens, UniProt Q9NZC4 1-300); conditions: protein: recombinant; tags: N-terminal GST; dsDNA, one strand shown
# T5 sequence: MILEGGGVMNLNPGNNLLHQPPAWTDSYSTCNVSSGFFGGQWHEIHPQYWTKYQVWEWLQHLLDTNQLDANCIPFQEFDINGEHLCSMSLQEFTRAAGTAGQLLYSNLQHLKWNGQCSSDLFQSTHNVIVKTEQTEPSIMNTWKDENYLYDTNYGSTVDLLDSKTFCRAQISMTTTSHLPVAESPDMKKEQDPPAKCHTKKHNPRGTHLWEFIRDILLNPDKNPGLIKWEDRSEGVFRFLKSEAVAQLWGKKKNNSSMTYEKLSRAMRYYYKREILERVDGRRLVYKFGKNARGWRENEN
# Procedure, shortened: as §1
# SPI1 = SPI1 (Homo sapiens, UniProt P17947 1-270); conditions: protein: recombinant; tags: N-terminal GST; dsDNA, one strand shown
# Procedure, shortened: as §1
# SPIB = SPIB (Homo sapiens, UniProt Q01892 1-262); conditions: protein: recombinant; tags: N-terminal GST; dsDNA, one strand shown
# Procedure, shortened: as §1
# ELK3 = target: T6, ELK3 (Homo sapiens, UniProt P41970 1-407); conditions: protein: recombinant; tags: N-terminal GST; dsDNA, one strand shown
# T6 sequence: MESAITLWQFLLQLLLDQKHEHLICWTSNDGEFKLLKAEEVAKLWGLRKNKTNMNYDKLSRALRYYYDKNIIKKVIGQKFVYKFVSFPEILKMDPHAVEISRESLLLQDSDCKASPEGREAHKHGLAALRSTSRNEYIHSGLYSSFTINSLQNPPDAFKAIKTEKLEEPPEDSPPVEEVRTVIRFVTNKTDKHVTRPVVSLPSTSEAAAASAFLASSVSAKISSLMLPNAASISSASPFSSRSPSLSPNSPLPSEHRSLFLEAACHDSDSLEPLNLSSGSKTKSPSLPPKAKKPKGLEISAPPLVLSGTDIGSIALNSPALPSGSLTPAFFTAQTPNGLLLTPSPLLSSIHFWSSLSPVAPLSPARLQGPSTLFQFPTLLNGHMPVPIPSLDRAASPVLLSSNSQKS
# Procedure, shortened: as §1
# FEV = target: T7, FEV (Homo sapiens, UniProt Q99581 1-238); conditions: protein: recombinant; tags: N-terminal GST; dsDNA, one strand shown
# T7 sequence: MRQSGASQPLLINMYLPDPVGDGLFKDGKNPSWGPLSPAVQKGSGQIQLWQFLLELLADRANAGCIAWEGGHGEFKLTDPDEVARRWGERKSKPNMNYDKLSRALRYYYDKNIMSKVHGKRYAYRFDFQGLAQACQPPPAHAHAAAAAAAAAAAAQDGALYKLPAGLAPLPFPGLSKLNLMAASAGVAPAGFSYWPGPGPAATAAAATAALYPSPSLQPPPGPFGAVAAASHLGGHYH
# Procedure, shortened: as §1
# ETV5 = ETV5 (Homo sapiens, UniProt P41161 1-510); conditions: protein: recombinant; tags: N-terminal GST; dsDNA, one strand shown
# Procedure, shortened: as §1
# HSF1 = HSF1 (Homo sapiens, UniProt Q00613 1-529); conditions: protein: recombinant; tags: N-terminal GST; chain copies: 3; dsDNA, one strand shown
# Procedure, shortened: as §1
# SPIC = target: T8, SPIC (Homo sapiens, UniProt Q8N5J4 1-248); conditions: protein: recombinant; tags: N-terminal GST; dsDNA, one strand shown
# T8 sequence: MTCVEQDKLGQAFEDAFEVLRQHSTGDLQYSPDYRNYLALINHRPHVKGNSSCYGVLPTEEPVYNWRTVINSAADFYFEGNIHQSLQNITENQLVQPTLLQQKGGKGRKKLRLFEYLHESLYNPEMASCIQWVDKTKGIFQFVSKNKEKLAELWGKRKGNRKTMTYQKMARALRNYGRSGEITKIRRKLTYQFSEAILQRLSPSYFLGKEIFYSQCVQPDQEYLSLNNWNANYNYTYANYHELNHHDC
# Procedure, shortened: as §1
# ELF4 = ELF4 (Homo sapiens, UniProt Q99607 1-663); conditions: protein: recombinant; tags: N-terminal GST; dsDNA, one strand shown
# Procedure, shortened: as §1
# ELK4 = target: T9, ELK4 (Homo sapiens, UniProt P28324-2 1-405); conditions: protein: recombinant; tags: N-terminal GST; dsDNA, one strand shown
# T9 sequence: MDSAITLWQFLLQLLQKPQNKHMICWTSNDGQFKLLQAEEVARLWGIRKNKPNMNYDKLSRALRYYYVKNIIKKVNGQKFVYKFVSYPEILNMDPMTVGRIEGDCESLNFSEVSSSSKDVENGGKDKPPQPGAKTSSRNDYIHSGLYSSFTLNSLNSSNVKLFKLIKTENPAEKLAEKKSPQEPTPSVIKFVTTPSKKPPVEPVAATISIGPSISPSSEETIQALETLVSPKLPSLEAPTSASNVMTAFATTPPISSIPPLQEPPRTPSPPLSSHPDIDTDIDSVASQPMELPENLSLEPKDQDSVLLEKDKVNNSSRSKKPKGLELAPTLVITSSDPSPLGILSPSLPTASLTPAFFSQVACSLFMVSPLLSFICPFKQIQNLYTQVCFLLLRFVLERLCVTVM
# Procedure, shortened: as §1
# ETV2 = target: T10, ETV2 (Homo sapiens, UniProt O00321 1-342); conditions: protein: recombinant; tags: N-terminal GST; dsDNA, one strand shown
# T10 sequence: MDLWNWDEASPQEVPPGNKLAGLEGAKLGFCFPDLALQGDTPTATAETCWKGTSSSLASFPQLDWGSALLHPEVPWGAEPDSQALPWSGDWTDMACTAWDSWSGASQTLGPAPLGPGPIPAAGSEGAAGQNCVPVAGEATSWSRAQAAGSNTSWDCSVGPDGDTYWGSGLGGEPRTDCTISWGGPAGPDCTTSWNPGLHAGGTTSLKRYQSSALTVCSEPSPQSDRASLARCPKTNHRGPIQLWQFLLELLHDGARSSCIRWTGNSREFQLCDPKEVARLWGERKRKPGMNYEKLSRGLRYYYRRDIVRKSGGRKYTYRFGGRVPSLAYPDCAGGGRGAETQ
# Procedure, shortened: as §1
# ELF3 = target: T11, ELF3 (Homo sapiens, UniProt P78545 1-371); conditions: protein: recombinant; tags: N-terminal GST; dsDNA, one strand shown
# T11 sequence: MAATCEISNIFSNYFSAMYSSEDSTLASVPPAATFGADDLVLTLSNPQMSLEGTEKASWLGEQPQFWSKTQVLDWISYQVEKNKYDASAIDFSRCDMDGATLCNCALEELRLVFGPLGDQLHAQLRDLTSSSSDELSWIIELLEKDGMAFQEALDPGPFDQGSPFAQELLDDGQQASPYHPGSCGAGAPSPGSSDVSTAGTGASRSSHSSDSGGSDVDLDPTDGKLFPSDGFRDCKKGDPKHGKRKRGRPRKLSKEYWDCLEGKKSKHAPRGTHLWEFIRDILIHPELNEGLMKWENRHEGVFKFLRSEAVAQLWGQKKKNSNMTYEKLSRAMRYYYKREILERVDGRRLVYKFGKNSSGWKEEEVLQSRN
# Procedure, shortened: as §1
# CRX = CRX (Homo sapiens, UniProt O43186 1-299); conditions: protein: recombinant; tags: N-terminal GST; dsDNA, one strand shown
# Procedure, shortened: as §1
# ETV1 = ETV1 (Homo sapiens, UniProt P50549 1-477); conditions: protein: recombinant; tags: N-terminal GST; dsDNA, one strand shown
# Procedure, shortened: as §1
# ELF4, sequence (Q99607 whole entry): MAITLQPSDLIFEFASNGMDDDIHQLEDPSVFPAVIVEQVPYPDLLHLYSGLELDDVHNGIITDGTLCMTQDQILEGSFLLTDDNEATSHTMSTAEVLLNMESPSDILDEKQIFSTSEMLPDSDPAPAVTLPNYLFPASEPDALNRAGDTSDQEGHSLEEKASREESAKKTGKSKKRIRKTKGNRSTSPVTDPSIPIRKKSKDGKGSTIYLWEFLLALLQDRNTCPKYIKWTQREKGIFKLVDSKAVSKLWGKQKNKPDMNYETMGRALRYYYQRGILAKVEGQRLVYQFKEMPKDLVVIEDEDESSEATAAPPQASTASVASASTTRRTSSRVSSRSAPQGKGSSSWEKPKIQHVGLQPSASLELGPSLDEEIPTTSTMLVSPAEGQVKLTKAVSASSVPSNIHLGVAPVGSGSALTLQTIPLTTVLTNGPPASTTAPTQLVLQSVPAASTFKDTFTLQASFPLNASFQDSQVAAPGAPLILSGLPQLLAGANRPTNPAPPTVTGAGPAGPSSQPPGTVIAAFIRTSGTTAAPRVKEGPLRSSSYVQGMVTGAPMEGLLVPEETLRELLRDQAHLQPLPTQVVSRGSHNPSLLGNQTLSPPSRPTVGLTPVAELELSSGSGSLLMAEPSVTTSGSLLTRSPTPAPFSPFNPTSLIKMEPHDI
# CRX, sequence (O43186 whole entry): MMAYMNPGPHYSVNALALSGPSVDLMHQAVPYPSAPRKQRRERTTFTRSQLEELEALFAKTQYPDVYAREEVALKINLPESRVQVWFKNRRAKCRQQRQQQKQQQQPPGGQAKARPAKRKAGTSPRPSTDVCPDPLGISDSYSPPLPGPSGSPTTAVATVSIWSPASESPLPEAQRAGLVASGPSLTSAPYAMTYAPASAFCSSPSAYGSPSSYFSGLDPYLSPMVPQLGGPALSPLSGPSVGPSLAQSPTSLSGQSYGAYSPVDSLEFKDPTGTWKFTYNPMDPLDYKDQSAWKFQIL
# HSF1, sequence (Q00613 whole entry): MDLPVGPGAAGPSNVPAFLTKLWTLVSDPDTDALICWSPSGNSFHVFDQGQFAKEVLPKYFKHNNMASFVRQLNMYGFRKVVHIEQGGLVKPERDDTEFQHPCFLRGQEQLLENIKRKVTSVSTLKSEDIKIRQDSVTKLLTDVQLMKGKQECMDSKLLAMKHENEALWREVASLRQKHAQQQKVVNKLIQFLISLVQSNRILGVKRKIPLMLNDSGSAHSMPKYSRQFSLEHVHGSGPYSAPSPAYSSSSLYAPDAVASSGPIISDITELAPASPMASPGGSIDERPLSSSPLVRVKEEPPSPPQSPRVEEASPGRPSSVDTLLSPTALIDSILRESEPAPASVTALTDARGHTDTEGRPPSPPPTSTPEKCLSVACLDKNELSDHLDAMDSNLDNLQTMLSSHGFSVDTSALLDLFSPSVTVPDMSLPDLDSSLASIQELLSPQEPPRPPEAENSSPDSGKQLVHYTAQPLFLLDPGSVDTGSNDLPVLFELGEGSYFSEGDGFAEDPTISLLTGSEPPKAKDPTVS
# ELF1, sequence (P32519 whole entry): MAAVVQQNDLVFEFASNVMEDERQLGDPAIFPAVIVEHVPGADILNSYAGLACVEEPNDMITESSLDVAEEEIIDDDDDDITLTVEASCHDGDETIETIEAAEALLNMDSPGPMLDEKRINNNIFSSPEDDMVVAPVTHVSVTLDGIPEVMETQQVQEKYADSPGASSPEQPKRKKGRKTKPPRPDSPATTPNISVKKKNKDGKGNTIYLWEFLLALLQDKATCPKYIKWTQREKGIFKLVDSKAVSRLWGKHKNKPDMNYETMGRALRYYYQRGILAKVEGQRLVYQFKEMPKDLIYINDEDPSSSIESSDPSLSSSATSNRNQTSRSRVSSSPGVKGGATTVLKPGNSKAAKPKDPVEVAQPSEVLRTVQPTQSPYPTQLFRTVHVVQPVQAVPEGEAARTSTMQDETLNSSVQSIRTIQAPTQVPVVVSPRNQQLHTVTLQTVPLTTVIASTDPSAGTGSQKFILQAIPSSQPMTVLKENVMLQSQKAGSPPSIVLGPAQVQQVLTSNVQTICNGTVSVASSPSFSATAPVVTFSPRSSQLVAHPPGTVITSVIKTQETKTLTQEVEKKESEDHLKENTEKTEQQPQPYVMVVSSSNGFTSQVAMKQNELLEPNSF
# ETV5, sequence (P41161 whole entry): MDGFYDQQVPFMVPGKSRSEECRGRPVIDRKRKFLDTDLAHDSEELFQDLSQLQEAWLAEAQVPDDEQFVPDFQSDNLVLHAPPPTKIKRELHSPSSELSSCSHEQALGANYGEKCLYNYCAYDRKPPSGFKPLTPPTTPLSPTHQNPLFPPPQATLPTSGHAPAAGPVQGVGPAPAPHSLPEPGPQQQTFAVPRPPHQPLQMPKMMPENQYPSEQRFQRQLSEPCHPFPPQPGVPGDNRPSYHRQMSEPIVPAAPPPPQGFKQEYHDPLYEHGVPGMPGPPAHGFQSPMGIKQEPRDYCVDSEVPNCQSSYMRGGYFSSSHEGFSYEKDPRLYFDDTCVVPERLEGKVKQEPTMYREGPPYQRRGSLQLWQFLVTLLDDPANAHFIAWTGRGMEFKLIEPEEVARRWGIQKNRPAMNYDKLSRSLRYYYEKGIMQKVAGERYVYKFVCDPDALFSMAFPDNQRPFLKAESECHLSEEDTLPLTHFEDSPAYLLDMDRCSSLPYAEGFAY
# ETV1, sequence (P50549 whole entry): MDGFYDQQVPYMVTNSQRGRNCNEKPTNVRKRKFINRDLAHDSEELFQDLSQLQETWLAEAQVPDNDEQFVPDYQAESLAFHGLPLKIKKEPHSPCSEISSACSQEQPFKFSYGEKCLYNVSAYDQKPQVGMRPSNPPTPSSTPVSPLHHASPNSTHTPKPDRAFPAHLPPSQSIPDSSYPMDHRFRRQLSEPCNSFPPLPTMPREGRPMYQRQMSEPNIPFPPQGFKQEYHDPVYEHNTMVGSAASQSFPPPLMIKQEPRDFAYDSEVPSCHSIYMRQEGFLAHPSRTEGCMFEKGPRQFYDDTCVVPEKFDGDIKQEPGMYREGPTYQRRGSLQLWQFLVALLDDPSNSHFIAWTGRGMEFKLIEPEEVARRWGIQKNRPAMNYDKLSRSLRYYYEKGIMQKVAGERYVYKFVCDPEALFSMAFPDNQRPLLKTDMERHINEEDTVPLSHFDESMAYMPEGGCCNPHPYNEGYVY
# SPIB, sequence (Q01892 whole entry): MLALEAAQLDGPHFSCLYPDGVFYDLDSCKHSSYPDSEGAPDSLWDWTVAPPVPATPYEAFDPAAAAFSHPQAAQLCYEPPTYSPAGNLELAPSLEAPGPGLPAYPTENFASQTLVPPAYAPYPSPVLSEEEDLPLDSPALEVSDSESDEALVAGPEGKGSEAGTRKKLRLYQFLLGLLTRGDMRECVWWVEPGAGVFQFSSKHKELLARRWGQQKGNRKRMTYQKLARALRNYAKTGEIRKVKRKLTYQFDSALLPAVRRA
sequence,measurement,setting,value
TCCAAC,binding signal,FLI1,"1.22 fold enrichment (6-mer frequency, TF over GST control)"
same,binding signal,ELK1,"1.24 fold enrichment (6-mer frequency, TF over GST control)"
same,binding signal,GABPA,"1.22 fold enrichment (6-mer frequency, TF over GST control)"
same,binding signal,ERG,"1.16 fold enrichment (6-mer frequency, TF over GST control)"
same,binding signal,ELF1,"1.25 fold enrichment (6-mer frequency, TF over GST control)"
same,binding signal,EHF,"1.23 fold enrichment (6-mer frequency, TF over GST control)"
same,binding signal,SPI1,"1.18 fold enrichment (6-mer frequency, TF over GST control)"
same,binding signal,SPIB,"1.16 fold enrichment (6-mer frequency, TF over GST control)"
same,binding signal,ELK3,"1.21 fold enrichment (6-mer frequency, TF over GST control)"
same,binding signal,FEV,"1.21 fold enrichment (6-mer frequency, TF over GST control)"
same,binding signal,ETV5,"1.14 fold enrichment (6-mer frequency, TF over GST control)"
same,binding signal,HSF1,"1.11 fold enrichment (6-mer frequency, TF over GST control)"
same,binding signal,SPIC,"1.26 fold enrichment (6-mer frequency, TF over GST control)"
same,binding signal,ELF4,"1.24 fold enrichment (6-mer frequency, TF over GST control)"
same,binding signal,ELK4,"1.21 fold enrichment (6-mer frequency, TF over GST control)"
same,binding signal,ETV2,"1.22 fold enrichment (6-mer frequency, TF over GST control)"
same,binding signal,ELF3,"1.23 fold enrichment (6-mer frequency, TF over GST control)"
same,binding signal,CRX,"1.05 fold enrichment (6-mer frequency, TF over GST control)"
same,binding signal,ETV1,"1.2 fold enrichment (6-mer frequency, TF over GST control)"
